Measurements taken from PubChem BioAssay AID624138 (Broad Institute, 2012).
The campaign covered roughly 17,000 compounds. About 35 (0.2%) were called active.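 The calls were made as follows: active = compounds whose four printed spots each show fluorescence over background unusually high for their array block, chance value under 7%; inactive = the rest.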 The full list was thinned out, with actives kept by preference.

biological target: Signal transducer and activator of transcription 3 (Homo sapiens) (UniProt P40763); assay: STAT3 binders, primary screen, biochemical, small molecule microarray, single point, set 2 (AID 624138); conditions: His-STAT3 binding, anti-His fluorescence
Sequence (P40763 whole entry, looked up): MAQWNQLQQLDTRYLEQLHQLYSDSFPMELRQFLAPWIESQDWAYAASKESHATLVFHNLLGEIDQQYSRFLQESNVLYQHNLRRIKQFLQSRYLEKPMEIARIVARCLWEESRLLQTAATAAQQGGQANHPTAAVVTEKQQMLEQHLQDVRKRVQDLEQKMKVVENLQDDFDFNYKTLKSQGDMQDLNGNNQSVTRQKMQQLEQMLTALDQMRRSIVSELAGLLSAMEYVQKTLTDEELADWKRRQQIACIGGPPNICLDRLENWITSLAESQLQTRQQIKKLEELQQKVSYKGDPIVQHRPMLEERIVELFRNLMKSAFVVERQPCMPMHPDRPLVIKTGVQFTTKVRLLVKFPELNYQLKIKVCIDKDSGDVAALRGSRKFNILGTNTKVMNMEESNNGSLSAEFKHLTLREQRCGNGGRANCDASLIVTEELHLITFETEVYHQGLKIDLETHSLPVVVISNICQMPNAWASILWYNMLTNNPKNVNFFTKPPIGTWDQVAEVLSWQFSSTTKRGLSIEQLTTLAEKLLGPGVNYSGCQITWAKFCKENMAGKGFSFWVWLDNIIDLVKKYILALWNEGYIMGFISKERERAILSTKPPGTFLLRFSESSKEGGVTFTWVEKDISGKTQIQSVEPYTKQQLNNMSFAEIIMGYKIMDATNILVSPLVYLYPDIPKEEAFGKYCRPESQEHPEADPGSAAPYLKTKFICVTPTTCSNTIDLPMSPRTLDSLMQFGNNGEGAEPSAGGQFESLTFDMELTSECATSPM

**Q.** For Cc1noc(C)c1NC(=O)Nc1ccc2c(c1)C(=O)N([C@@H](C)CO)C[C@H](C)[C@H](CN(C)Cc1ccc(C(=O)O)cc1)OCCCC[C@@H](C)O2, which outcome is on record?
**A.** inactive

**Q.** For C[C@H](CO)N1C[C@H](C)[C@H](CN(C)Cc2ccncc2)Oc2ccc(N(C)C)cc2C1=O, which outcome is on record?
**A.** inactive

**Q.** With C[C@H]1CN([C@@H](C)CO)C(=O)c2cc(NC(=O)Cn3cnnn3)ccc2O[C@@H]1CN(C)CC1CCCCC1 as the compound, how does the outcome read?
**A.** inactive

**Q.** C[C@H]1CN([C@@H](C)CO)C(=O)Cc2cc(NC(=O)Nc3ccccc3)ccc2O[C@H]1CN(C)Cc1ccncc1 was tested. Which outcome did it give?
**A.** inactive

**Q.** With Cc1cc(O)c2c(c1)C(=O)OC2c1c(O)cccc1O (stereo not given) as the compound, how does the outcome read?
**A.** inactive

**Q.** Which outcome does the source give for CO[C@H]1O[C@H](CO)[C@@H](OC(=O)Nc2ccccc2-c2ccccc2)[C@H](OC(=O)Nc2ccccc2)[C@H]1OC(=O)Nc1ccccc1 here?
**A.** inactive

**Q.** CC(=O)n1cc([C@@H]2C=C(C(=O)N3CCN(Cc4ccc5c(c4)OCO5)CC3)O[C@H](OCc3ccc(CO)cc3)C2)c2ccccc21 was tested. Which outcome did it give?
**A.** inactive

**Q.** For Cc1noc(C)c1S(=O)(=O)Nc1ccc2c(c1)C(=O)N([C@@H](C)CO)C[C@@H](C)[C@H](CN(C)C(=O)NC(C)C)OCCCC[C@@H](C)O2, which outcome is on record?
**A.** inactive

**Q.** How did the outcome turn out when Cc1noc(C)c1NC(=O)Nc1ccc2c(c1)C(=O)N([C@@H](C)CO)C[C@H](C)[C@H](CN(C)S(=O)(=O)c1cn(C)cn1)OCCCC[C@@H](C)O2 was run?
**A.** inactive

**Q.** Which outcome does the source give for C[C@@H]1CN([C@H](C)CO)C(=O)c2cccc(NS(=O)(=O)c3cccs3)c2O[C@@H]1CN(C)C(=O)Nc1cccc2ccccc12 here?
**A.** inactive

**Q.** Which outcome does the source give for CC(C)NC(=O)Nc1ccc2c(c1)C(=O)N([C@@H](C)CO)C[C@@H](C)[C@H](CN(C)S(=O)(=O)c1ccccc1)OCCCC[C@@H](C)O2 here?
**A.** inactive

**Q.** How did the outcome turn out when CC(=O)Nc1ccc(NC(=O)CC2C(=O)Nc3ccccc3N2C(C)=O)cc1 (stereo not given) was run?
**A.** inactive

**Q.** COc1ccc2c(c1)C(=O)CC(c1ccccc1)O2 (stereo not given) was tested. Which outcome did it give?
**A.** inactive

**Q.** How did the outcome turn out when Cc1ccc2[nH]c(C)c(CCNC(=O)Nc3ccc(Cl)cc3)c2c1 was run?
**A.** inactive

**Q.** For C[C@@H]1CN([C@H](C)CO)C(=O)c2cccc(NC(=O)C3CCOCC3)c2O[C@H]1CN(C)S(=O)(=O)c1ccc(Cl)cc1, which outcome is on record?
**A.** inactive

**Q.** COc1ccc(S(=O)(=O)Nc2ccc3c(c2)CC(=O)N([C@H](C)CO)C[C@H](C)[C@H](CN(C)CC2CC2)O3)cc1 was tested. Which outcome did it give?
**A.** inactive

**Q.** With Cc1noc(C)c1S(=O)(=O)N(C)C[C@H]1Oc2c(NC(=O)c3cnccn3)cccc2C(=O)N([C@H](C)CO)C[C@H]1C as the compound, how does the outcome read?
**A.** inactive

**Q.** For C/C(=C/CC[C@@H](CO)[C@H]1CC[C@@]2(C)[C@@H]3CC[C@H]4C(C)(C)[C@@H](O[C@@H]5O[C@H](CO)[C@@H](O)[C@H](O)[C@H]5O)C[C@H](O)[C@@]45C[C@@]35CC[C@]12C)CO, which outcome is on record?
**A.** inactive

**Q.** For O=C(C1=C[C@@H](c2ccccc2)C[C@@H](OCCCCO)O1)N1CCN(Cc2ccccc2)CC1, which outcome is on record?
**A.** inactive

**Q.** C=C1C[C@@H]2COC(=O)[C@]2(Cc2ccc3ccccc3c2)C1 was tested. Which outcome did it give?
**A.** inactive

**Q.** With O=C(OC1OC(CO)C(O)C(O)C1O)c1c(O)cc(O)cc1/C=C/c1ccccc1 (stereo not given) as the compound, how does the outcome read?
**A.** inactive

**Q.** How did the outcome turn out when COc1ccc(CN(C)C[C@@H]2Oc3ccc(NC(=O)Nc4ccc(OC)cc4)cc3CC(=O)N([C@H](C)CO)C[C@H]2C)cc1 was run?
**A.** inactive

**Q.** C[C@@H]1CCCCO[C@H](CN(C)C(=O)CCCN(C)C)[C@H](C)CN([C@@H](C)CO)C(=O)c2cc(NS(=O)(=O)c3ccccc3)ccc2O1 was tested. Which outcome did it give?
**A.** inactive

**Q.** C[C@@H]1CCCCO[C@@H](CN(C)C(=O)CCCN(C)C)[C@@H](C)CN([C@H](C)CO)C(=O)c2cc(NC(=O)CCCN(C)C)ccc2O1 was tested. Which outcome did it give?
**A.** inactive

**Q.** Which outcome does the source give for CNC[C@H]1Oc2ccc(NC(=O)CCC(F)(F)F)cc2C(=O)N([C@@H](C)CO)C[C@H]1C here?
**A.** inactive

**Q.** For CCCCCc1ccc(/C=C/C(=O)Nc2ccccc2C(=O)O)cc1, which outcome is on record?
**A.** inactive

**Q.** How did the outcome turn out when CC(Sc1nc2ccccc2[nH]1)c1nc2ccccc2[nH]1 (stereo not given) was run?
**A.** inactive

**Q.** With C[C@H]1CCCCO[C@H](CN(C)C)[C@@H](C)CN([C@@H](C)CO)C(=O)c2cc(NC(=O)CCCN(C)C)ccc2O1 as the compound, how does the outcome read?
**A.** inactive

**Q.** Which outcome does the source give for COC(=O)CSc1nnc(-c2ccc(Cl)cc2)n1-c1ccc(Br)cc1 here?
**A.** inactive

**Q.** C[C@@H]1CN([C@H](C)CO)C(=O)Cc2cc(NC(=O)C3CC3)ccc2O[C@H]1CN(C)Cc1ccc(Cl)c(Cl)c1 was tested. Which outcome did it give?
**A.** inactive

**Q.** For COc1ccc(NC(=O)CN(C)S(=O)(=O)c2ccccc2)cc1OC, which outcome is on record?
**A.** inactive

**Q.** C#CCN1C(Cc2ccccc2)C(=O)O[C@H](C2CCCCC2)[C@@H]1/C=C/C1CC1 (stereo not given in full) was tested. Which outcome did it give?
**A.** inactive

**Q.** With C[C@@H]1CN([C@H](C)CO)C(=O)Cc2cc(N(C)C)ccc2O[C@@H]1CN(C)Cc1ccccc1 as the compound, how does the outcome read?
**A.** inactive

**Q.** With C[C@H]1CN([C@@H](C)CO)C(=O)c2cccc(NC(=O)C3CCOCC3)c2O[C@@H]1CN(C)C as the compound, how does the outcome read?
**A.** inactive

**Q.** How did the outcome turn out when CC1(C)CC(=O)c2ccc(O)cc2O1 was run?
**A.** inactive

**Q.** C[C@@H]1CN([C@@H](C)CO)C(=O)CCCn2cc(nn2)CO[C@H]1CN(C)C(=O)Nc1ccc(N2CCCCC2)cc1 was tested. Which outcome did it give?
**A.** inactive

**Q.** With Cc1noc(C)c1S(=O)(=O)N(C)C[C@H]1Oc2ccc(NC(=O)Cc3ccccc3)cc2CC(=O)N([C@@H](C)CO)C[C@H]1C as the compound, how does the outcome read?
**A.** inactive

**Q.** Which outcome does the source give for COc1ccccc1NC(=O)CNC(=O)c1ccc(C)cc1 here?
**A.** inactive

**Q.** With CC(C)NC(=O)Nc1ccc2c(c1)C(=O)N([C@H](C)CO)C[C@H](C)[C@@H](CN(C)C)OCCCC[C@H](C)O2 as the compound, how does the outcome read?
**A.** inactive

**Q.** CCn1c(SCC(=O)Nc2sc3c(c2C#N)CCCC3)nnc1-c1ccccc1O was tested. Which outcome did it give?
**A.** inactive
